Data: PubChem BioAssay AID1851 (National Center for Advancing Translational Sciences (NCATS), 2009)
About 2,600 (16%) of roughly 16,000 compounds were called active. Not shown: some 20% with an inconclusive outcome. Calls come from the whole dose curve; as a rule, active = well fitted curve in the direction sought with a large enough effect; inconclusive = small, poorly fitted or top-dose-only effect, or effect the other way; inactive = no such curve, though single readings can be large or run the other way. The list is a sample of the results.
% is set by controls: 0 for no effect and ±100 for the full control effect.

What follows are molecules tested against Cytochrome P450 2D6 (Homo sapiens) (UniProt P10635) (assay: Cytochrome panel assay with activity outcomes). Conditions: recombinant CYP, pro-luciferin dealkylation, luminescence, p450-cyp2d6; series mostly up to 57.1 µM.
Chain of Cytochrome P450 2D6 (Homo sapiens) (P10635 whole entry, looked up): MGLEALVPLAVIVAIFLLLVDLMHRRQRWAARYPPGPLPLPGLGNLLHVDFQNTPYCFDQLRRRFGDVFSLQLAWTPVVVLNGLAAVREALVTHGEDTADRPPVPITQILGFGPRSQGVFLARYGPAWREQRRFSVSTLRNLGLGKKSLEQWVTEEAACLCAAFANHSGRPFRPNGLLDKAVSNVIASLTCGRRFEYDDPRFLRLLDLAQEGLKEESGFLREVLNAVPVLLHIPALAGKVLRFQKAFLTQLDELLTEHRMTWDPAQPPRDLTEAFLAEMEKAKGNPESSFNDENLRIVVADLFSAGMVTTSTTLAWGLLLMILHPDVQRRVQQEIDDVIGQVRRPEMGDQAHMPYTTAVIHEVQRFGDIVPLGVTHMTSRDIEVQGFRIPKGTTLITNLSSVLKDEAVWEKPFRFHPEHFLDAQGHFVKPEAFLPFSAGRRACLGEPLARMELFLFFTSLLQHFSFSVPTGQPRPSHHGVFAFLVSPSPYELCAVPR
For Cn1c(=NC(=O)CCl)sc2ccccc21, the AC50 was “inactive”.
With O=C(CN(c1ccccc1)S(=O)(=O)c1ccccc1[N+](=O)[O-])NN=C1CCCCCCC1 the AC50 was 4.47 µM (active).
In the case of CCn1c(CC(C)C)n[nH]c1=S, the AC50 is reported as “inactive”.
In the case of C[C@H](NC[C@H](O)CP(=O)(O)CC1CCCCC1)c1ccc(Cl)c(Cl)c1, the AC50 is reported as “inactive”.
COc1cccc(Cn2c(=O)c(CCc3ccccc3)nc3cnc(N(C)C)nc32)c1 was tested, and the AC50 was “inactive”.
For OCCCSCCO, the activity, negative = inhibition was -3.94% [at 11.4 µM] (inactive).
In the case of CCc1ccc(N2C(=O)/C(=C/c3cccs3)N(CC(=O)OC)C2=S)cc1, the AC50 is reported as 0.794 µM (active).
In the case of CCNc1ncc2nc(CCc3ccccc3)c(=O)n(C3CC3)c2n1, the AC50 is reported as 0.398 µM (active).
With CN(C)[C@@H]1C(=O)C(C(N)=O)=C(O)[C@]2(O)C(=O)C3=C(O)c4c(O)ccc(Cl)c4[C@H](O)[C@H]3C[C@@H]12 the AC50 was “inactive”.
For O=C(Oc1ccccc1)N1CCC[C@@]2(CCN(c3ccccn3)C2)C1, the AC50 was 7.94 µM (active).
With Cc1cc(C)c(C#N)c(SCS(=O)c2ccc(C(C)(C)C)cc2)n1 (configuration not stated) the AC50 was “inactive”.
CC1=C[N+](=O)c2ccccc2[N+]1=O was tested, and the activity, negative = inhibition was 22.3% [at 11.4 µM] (inactive).
With Cc1cc(Cl)ccc1OCC(=O)NCc1ccncc1 the AC50 was 2.82 µM (active).
For O=c1c(C=Nc2ccc(Oc3ccccc3)cc2)c[nH]n1-c1cccc(Cl)n1, the AC50 was “inactive”.
With O=C(c1cc(C(F)(F)F)cc(C(F)(F)F)c1)N1CCC2(CCCN(Cc3ccncc3)C2)CC1 the AC50 was “inactive”.
For COc1c(O)cc2c(c1O)[C@@H]1O[C@@H](CO)[C@@H](O)[C@@H](O)[C@@H]1OC2=O, the activity, negative = inhibition was -2.8% [at 25.6 µM] (inactive).
Cc1ccc(C(=O)NC(=S)Nc2cccc3nsnc23)cc1 was tested, and the AC50 was “inactive”.
In the case of CCOC(=O)/C(=C/Nc1ccccc1)[N+](=O)[O-], the AC50 is reported as “inactive”.
With COC(=O)[C@H](C)NC(=O)C/C=C\[C@@H](C)[C@H]1C=C[C@H](O)[C@@H](CO)O1 the activity, negative = inhibition was 3.59% [at 11.4 µM] (inactive).
In the case of CC1(C)[C@@H]2CC[C@]1(C)[C@@H](OC(=O)/C=C\c1ccccc1)C2, the activity, negative = inhibition is reported as 2.99% [at 11.4 µM] (inactive).
Cc1ncc(CO)c(CO)c1O was tested, and the AC50 was “inactive”.
For OC[C@@H](O)COc1cccc2ccccc12, the AC50 was “inactive”.
For COc1ccc(/C=N/NC(=O)C2CCN(c3ncc(C(F)(F)F)cc3Cl)CC2)cc1, the AC50 was “inactive”.
CN(C)Cc1ccc(O)c(CN(C)C)n1 was tested, and the activity, negative = inhibition was 2.9% [at 11.4 µM] (inactive).
In the case of COc1cc2c(cc1OC)C(C(=O)N1CCN(c3ccccn3)CC1)C(c1cccs1)N(C)C2=O (configuration not stated), the AC50 is reported as “inactive”.
COc1ncc2nc(-c3ccc(F)cc3)c(=O)n(C)c2n1 was tested, and the AC50 was “inactive”.
In the case of CCCC[C@@H]1C[C@H]1C(NC(=O)c1cccnc1)c1ccc(-c2ccccc2)cc1 (some centres not stated), the AC50 is reported as “inactive”.
For CCCCCCCCN1C(=O)N(C)C(N(O)C(=O)NC)C1(C)C (configuration not stated), the AC50 was “inactive”.
For CCC1CC(CSc2ncn[nH]2)OC1=O (configuration not stated), the AC50 was “inactive”.
In the case of Cn1ncc([N+](=O)[O-])c1C(=O)N1CCOCC1, the AC50 is reported as “inactive”.
O=C1NC(c2ccc(Br)cc2)Nc2sc3c(c21)CCC3 (configuration not stated) was tested, and the AC50 was “inactive”.
With COc1cc(OC)c2cc(-c3ccncc3)cnc2c1 the AC50 was “inactive”.
With O=C(Cc1ccccc1)Nc1nc2ccc(Cl)cc2c2nc(-c3ccco3)nn12 the AC50 was 10 µM (active).
In the case of CO[C@H]1C=CO[C@]2(C)Oc3c(C)c(O)c4c(O)c(c5c(c4c3C2=O)NC2(CCN(CC(C)C)CC2)N=5)=NC(=O)C(C)=CC=C[C@@H](C)[C@@H](O)[C@@H](C)[C@@H](O)[C@@H](C)[C@@H](OC(C)=O)[C@@H]1C, the activity, negative = inhibition is reported as -2.37% [at 25.6 µM] (inactive).
CC(Cc1ccccc1)NC(=O)CSc1nc2nc3c(cc2c(=O)n1-c1ccccc1)COC(C)(C)C3 (configuration not stated) was tested, and the AC50 was “inactive”.
CCCC/C=C/C(NC(=O)c1ccc(C(F)(F)F)cc1)c1ccccc1 (configuration not stated) was tested, and the AC50 was “inactive”.
C[C@@]12CC[C@@H]3c4ccc(O)cc4CC[C@H]3[C@H]1C[C@@H](O)[C@H]2O was tested, and the AC50 was “inactive”.
For Cc1nc(-c2cccc(NC(=O)c3cc4cc(Br)ccc4oc3=O)c2)cs1, the AC50 was “inactive”.
For Cc1ccccc1C1C(C#N)=C2N=C(N)c3c(sc4c3CCCCC4)N2C2=C1C(=O)CC(C)(C)C2 (configuration not stated), the AC50 was “inactive”.
With CNC(=O)/C=C1\NC(C)(C)Cc2c1ccc1ccccc21 the AC50 was 14.1 µM (active).
For NNC(=O)c1nn(-c2ccc(Cl)cc2)ccc1=O, the AC50 was “inactive”.
With O=S(=O)(c1ccccc1)c1cnn2c(C(F)(F)F)cc(-c3ccccc3)nc12 the AC50 was “inactive”.
In the case of COc1cc2c(cc1NC(=O)c1cc(-c3cccnc3)nc3ccc(C)cc13)oc1ccccc12, the AC50 is reported as “inactive”.
CCc1sc(-c2c(C#N)c(N)nc3c2CCCCCC3)cc1[N+](=O)[O-] was tested, and the AC50 was “inactive”.
In the case of CCS(=O)(=O)NCCc1cc2ccc(C)cc2[nH]c1=O, the AC50 is reported as “inactive”.
Nc1nc(-c2ccc3ccccc3c2)cc(-c2cc(-c3ccc4ccccc4c3)nc(N)n2)n1 was tested, and the activity, negative = inhibition was 1.49% [at 11.4 µM] (inactive).
For COc1ccc2c(c1)c(CC(=O)N1CCOCC1)c(C)n2C(=O)c1ccc(Cl)cc1, the AC50 was “inactive”.
With COc1cccc(/C=c2/s/c(=C(\C#N)C(=O)N3CCOCC3)n(-c3ccccc3)c2=O)c1 the AC50 was “inactive”.
For O=C(Cc1ccc(S(=O)(=O)N2CCOCC2)s1)Nc1nc2c(s1)CCCC2, the AC50 was “inactive”.
In the case of Cc1ccccc1-c1cncnc1NCc1cccnc1, the AC50 is reported as 15.8 µM (active).
In the case of c1cncc(CNc2nc(-c3ccc4c(c3)OCO4)nc3ccccc23)c1, the AC50 is reported as 12.6 µM (active).
With Cc1ccc(N(C(=O)c2csnn2)C(C(=O)NC(C)(C)C)c2cccs2)cc1 (configuration not stated) the AC50 was “inactive”.
CCCCn1nc2cc(C(=O)NCc3ccc(C(F)(F)F)cc3C(F)(F)F)ccc2c1OCC was tested, and the AC50 was “inactive”.
CC(C)(C)NC(=O)NC(=O)CSc1nnc2ccccn12 was tested, and the AC50 was “inactive”.
In the case of Cc1ccc(CSc2nnc(-c3ccncc3)n2CC2CCCO2)cc1 (configuration not stated), the AC50 is reported as “inactive”.
O=C(Nc1cccnc1)C1COc2ccccc2O1 (configuration not stated) was tested, and the AC50 was “inactive”.
CN(Cc1ccccc1)Cn1ccnc1 was tested, and the AC50 was 0.794 µM (active).
CCOC(=O)CCN1C(=O)[C@H]2[C@H]3[C@H](O)[C@H](O)C/C(=N/O[C@@H]4O[C@@H](COC(C)=O)[C@@H](OC(C)=O)[C@@H](OC(C)=O)[C@H]4OC(C)=O)[C@@H]3CC[C@@H]2C1=O was tested, and the AC50 was 3.16 µM (active).
With COc1ccc(CNc2cc(-c3ccccc3CN(C)C)ncn2)c(OC)c1 the AC50 was 12.6 µM (active).
CC(C)(C)C(=O)Nc1cccc(-c2nc3ccccc3c(=O)o2)c1 was tested, and the AC50 was “inactive”.
In the case of C=CCOc1ccc2cccc(/C=N/NC(=O)c3cc4cc([N+](=O)[O-])ccc4s3)c2c1, the AC50 is reported as “inactive”.
With COc1ccc(NC(=O)CN2c3cccc4cccc(c34)S2(=O)=O)cc1 the AC50 was “inactive”.
With CN(C)c1ncc2nc(-c3cccs3)c(=O)n(Cc3cccs3)c2n1 the AC50 was “inactive”.
O=C(Nc1ccc2ccccc2c1)[C@@H]1C[C@H]1[C@@H](NP(=O)(c1ccccc1)c1ccccc1)c1ccccc1 was tested, and the AC50 was “inactive”.
In the case of Cc1nnc(NC(=O)c2oc3c(ccc4ccccc43)c2C)s1, the AC50 is reported as “inactive”.
COc1ccc(Sc2nc3ccccc3n3c(C(F)(F)F)nnc23)cc1 was tested, and the AC50 was “inactive”.
In the case of CCOc1ccc(N=C2NC(=O)C(CC(=O)O)S2)cc1 (configuration not stated), the AC50 is reported as “inactive”.
With NS(=O)(=O)c1ccc(N=Nc2cc3ccccc3c(C(=O)O)c2O)cc1 the activity, negative = inhibition was 4.38% [at 11.4 µM] (inactive).
For Nc1nc2c(ncn2COC(CO)CO)c(=O)[nH]1, the AC50 was “inactive”.
COc1ccc(C(=O)NC(C)c2cc(OC)c(OC)cc2Br)cc1 (configuration not stated) was tested, and the AC50 was “inactive”.
In the case of O=C(Nc1ccccc1C(=O)Nc1ccc2c(c1)OCO2)c1ccco1, the AC50 is reported as 12.6 µM (active).
In the case of COc1cc(N)c(Cl)cc1C(=O)CCC1CCN(CCNS(C)(=O)=O)CC1, the AC50 is reported as 12.6 µM (active).
For O=C(c1cc(-c2cccs2)on1)N1CCN(c2ccc(F)cc2)CC1, the AC50 was “inactive”.
For Cc1cnc(CNc2cc(-c3ccccc3C(F)(F)F)ncn2)cn1, the AC50 was “inactive”.
With CN(Cc1ccco1)c1ncncc1-c1cccnc1 the AC50 was “inactive”.
For COc1ccc2oc(-c3ccc(C)c(NC(=O)CSc4ccc(Cl)cc4)c3)nc2c1, the AC50 was 2.51 µM (active).
With Cc1ccc(NC(=O)/C(=C\c2ccc([N+](=O)[O-])cc2)NC(=O)c2ccccc2)cc1 the AC50 was “inactive”.
Clc1cc2c(c(CSC3=NCN(CC4CC4)CN3)c1)OCOC2 was tested, and the AC50 was 0.2 µM (active).
For CC[N+](C)(CC)CCC[n+]1c(-c2ccccc2)c2cc(N)ccc2c2ccc(N)cc21, the AC50 was 6.31 µM (active).
In the case of COc1ccc(S(=O)(=O)N2CC3CCCN3c3ccc(C(F)(F)F)cc32)cc1 (configuration not stated), the AC50 is reported as “inactive”.
In the case of Cc1ccc(/C(N)=N/OC(=O)Cc2cccs2)cc1, the AC50 is reported as “inactive”.
COc1ccc(-n2c(=O)c(-c3cccs3)nc3cnc(N4CCOCC4)nc32)cc1 was tested, and the AC50 was “inactive”.
With CSc1nc(Cl)cc(N(CCO)CCO)n1 the AC50 was “inactive”.
For CC(C)(C)NC[C@H](O)COc1cccc2c1CCCC2=O, the AC50 was “inactive”.
CCCC/C=C/C(NC(=O)Oc1cccc(C(F)(F)F)c1)c1ccccc1 (configuration not stated) was tested, and the AC50 was 1 µM (active).
CC(=O)Nc1ccc(S(=O)(=O)N=S(C)C)cc1 was tested, and the AC50 was “inactive”.
With Cc1cccc(C(=O)NN(C)c2nc(-c3ccccc3)nnc2C(F)(F)F)c1 the AC50 was “inactive”.
For O=C(NCc1ccco1)c1ccccc1NS(=O)(=O)c1ccc(Br)s1, the AC50 was “inactive”.
With CC1=C(C(=O)Nc2ccccc2F)C(c2ccsc2)C2=C(CC(c3ccccc3)CC2=O)N1 (configuration not stated) the AC50 was “inactive”.
In the case of O=c1oc(-c2cccs2)nc2ccc(Br)cc12, the AC50 is reported as “inactive”.
In the case of O=C(NCc1ccccc1)c1sc(=S)n2c1[nH]c(=O)c1ccccc12, the AC50 is reported as “inactive”.
COCc1nc2c([nH]1)c(=O)n(C)c(=O)n2CC(C)C was tested, and the AC50 was “inactive”.
In the case of COc1ccc(O)c(/C=N/NC(=O)c2ccc(OCc3cccc(Br)c3)cc2)c1, the AC50 is reported as “inactive”.
For CS(=O)(=O)N1CCC2(CC1)CN(C(c1ccccc1)c1ccccc1)C2, the AC50 was 2.51 µM (active).
Cc1ccc(C(=O)ON=C2CCN(S(=O)(=O)c3ccccc3)CC2)cc1 was tested, and the AC50 was “inactive”.
With CCOC(=O)c1cc(NC(=O)c2ccc(C)cc2)c(=O)oc1-c1ccccc1 the AC50 was “inactive”.
CCNc1ncc2nc(-c3ccc(Cl)cc3)c(=O)n(Cc3cccc(OC)c3)c2n1 was tested, and the AC50 was “inactive”.
COC(=O)c1sccc1NC(=O)CSc1cc(Cl)ccc1Cl was tested, and the AC50 was “inactive”.
CCC[C@H]1C(=O)N2C(N(C)C)=Nc3ccc(C)cc3N2C1=O was tested, and the AC50 was “inactive”.
In the case of CCOC(=O)C1CCCN(c2ncnc3c2cnn3-c2cccc(C)c2)C1 (configuration not stated), the AC50 is reported as “inactive”.
With CCOC(=O)N/N=C1/C[C@@H](O)[C@@H](O)[C@@H]2[C@@H]3C(=O)N(C4CCCCC4)C(=O)[C@H]3CC[C@H]12 the activity, negative = inhibition was -11.9% [at 11.4 µM] (inactive).
With Cc1cc(-c2cc(C)c(O)c(C(C)(C)C)c2)cc(C(C)(C)C)c1O the activity, negative = inhibition was -4.06% [at 11.4 µM] (inactive).
